Rows were chosen to be rich in hits. Some 3.3% of all compounds tested hit in one or more screens of this group.
PMP22 txn prim – modulates PMP22 transcription in S16 Schwann cells | S16 Pmp22-F2sN Schwann cells, FLuc/NLuc coincidence luminescence, 24 h | Potency, µM (doses to about 57.5 µM), usual class: inhibitors | 2% of 43,000 active; active = clear falling dose curves in both reporters; inconclusive = both reporters move, but less clearly or upward; inactive = either reporter flat; the % is the NLuc reporter signal
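Schwann cells carrying the coincidence reporter were exposed to library compounds for 24 h at 37C, then lysed and read for FLuc and, after quenching, NLuc luminescence on a CCD imager.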
HTT promoter inh – HTT promoter inhibition; Potency, µM (titrated, usually from 57.5 µM), most hits filed as inhibitors; 0.93% of 48,000 active; HEK293 HTT promoter firefly luciferase reporter, 24 h; note: nearly all actives have a fitted effect of over 50% in size
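HEK293 Fluc reporter, 2,500 cells/well, 24 h pre-culture; cpds up to 57.5 uM final, 24 h 37 degrees C; Dual-Glo, 10 min RT; normalized vehicle = 0%, zero RLU = -100%.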
S16 F2sN tox – S16 Schwann cell cytotoxicity; S16 Pmp22-F2sN Schwann cells viability, CellTiter-Glo, 24 h; 0.48% of 43,000 active; Potency, µM (highest dose often 57.5 µM), actives largely listed as cytotoxic; note: nearly all actives have a fitted effect of over 65% in size
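Used to flag compounds lowering reporter output through toxicity, this quantitative HTS measures ATP-based CellTiter-Glo luminescence in S16 Pmp22-F2sN Schwann cells after 24 h compound exposure at 37C.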
mTORC1 inh – mTORC1 pathway inhibition measured by phospho-rpS6. Tsc2-/- p53-/- MEF, phospho-rpS6 immunofluorescence/PI, 24 h. Potency, µM (top dose mostly 38.3 µM), hits mostly inhibitors. 0.78% of 44,000 active. AID 493208; note: nearly all actives have a fitted effect of over 50% in size
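Plate MEFs (Tsc2-/-, p53-/-, empty vector) in DMEM/10% FBS; after 24 h add compound, incubate 24 h at 37 degree Celsius; fix in PFA/TX-100, block, stain phospho-rpS6 and 10 uM PI; scan at 488 nm; report % positive cells.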
FH mod – Identification of activators of human fumarate hydratase by quantitative high-throughput screening | 0.22% of 54,000 active | FH coupled MDH/diaphorase resazurin fluorescence, 15 min | Fumarate hydratase, mitochondrial (Homo sapiens), P07954 | Potency, µM (highest dose often 79.9 µM), usual class: inhibitors; note: the screen sought activators but most active calls are inhibition curves; nearly all actives have a fitted effect of over 45% in size
Target sequence (P07954 whole entry, looked up): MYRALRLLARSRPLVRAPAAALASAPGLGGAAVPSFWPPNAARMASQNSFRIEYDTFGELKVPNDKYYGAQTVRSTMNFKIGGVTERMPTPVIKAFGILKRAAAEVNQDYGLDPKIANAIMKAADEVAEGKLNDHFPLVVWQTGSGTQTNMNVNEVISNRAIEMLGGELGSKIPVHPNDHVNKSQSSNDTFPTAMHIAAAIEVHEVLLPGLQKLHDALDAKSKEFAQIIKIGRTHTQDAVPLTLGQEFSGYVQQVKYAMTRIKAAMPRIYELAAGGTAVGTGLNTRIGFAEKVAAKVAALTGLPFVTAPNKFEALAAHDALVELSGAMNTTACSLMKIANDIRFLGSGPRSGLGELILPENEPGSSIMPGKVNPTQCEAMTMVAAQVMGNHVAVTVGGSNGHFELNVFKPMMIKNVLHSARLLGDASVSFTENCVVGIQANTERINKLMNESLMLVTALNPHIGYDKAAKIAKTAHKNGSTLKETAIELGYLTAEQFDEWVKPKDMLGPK
HTT-AS act – activates huntingtin-antisense promoter activity; HEK293 HTT-AS promoter firefly luciferase reporter, 24 h; response scale: percent change from vehicle, -100% = no light; Potency, µM (series often up to 57.5 µM), most hits filed as activators; 0.24% of 48,000 active; note: nearly all actives have a fitted effect of over 55% in size
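HEK293 luciferase promoter-reporter cells (2,500/well) plated 24 h, then compounds added at up to 57.5 uM final for 24 h at 37 °C. Firefly luminescence by Dual-Glo, normalized to vehicle (0%) and zero RLU (-100%).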
Hits are given with their value; - = inactive; ? = inconclusive; . = no result shown; ! = a repeat was not active; [ ] = dose if it differs, or a comment. Unless noted, calls come from the whole dose curve; as a rule, active = well fitted curve in the direction sought with a large enough effect; inconclusive = small, poorly fitted or top-dose-only effect, or another doubt; inactive = no such curve, though single readings can be large; an effect the other way counts as inactive or inconclusive.

SMILES | PMP22 txn prim | HTT promoter inh | S16 F2sN tox | mTORC1 inh | FH mod | HTT-AS act
Cc1nc(C)c(-c2ccc(SCC(=O)Nc3ccc(Cl)c(Cl)c3)nn2)s1 | - | 18µM | - | - | - | -
O=C(NCCc1ccc(Cl)cc1)C(=O)NCC(c1ccco1)S(=O)(=O)c1ccc(Cl)cc1 (centres undefined) | ? | ? | ? | 1.2µM | - | -
CCOc1ccc(NC(=O)c2ncn(-c3ccccc3)n2)cc1 | - | - | - | - | - | 8.91µM
CCNC(=O)c1c(NC(=O)c2nc(S(=O)(=O)CC)ncc2Cl)sc2c1CCCC2 | 4.47µM | - | 4.47µM | ? | - | -
Cc1cccc(N2CCN(c3ncnc4c3nc3n4CCCCC3)CC2C)c1 (centres undefined) | 4.39µM | 5.01µM | 8.91µM | 9.27µM | ? | -
CCN(Cc1ccccc1)S(=O)(=O)c1cc(C(=O)Nc2cc(Cl)cc(Cl)c2)ccc1F | ? | 25.1µM | ? | - | - | -
CCCCc1ccc(Nc2cc(C)nc(-n3nc(C)cc3C)n2)cc1 | 15µM | ? | ? | - | ? | -
COc1ccc(Cn2c(C(=O)O)c(CNCc3ccc(SC)cc3)c3ccc(OC)cc32)cc1 | ? | ? | ? | 16µM | - | -
Cc1cc(Nc2ccccc2C)nc(-n2nc(C)cc2C)n1 | ? | ? | ? | - | - | -
O=C(C1CCN(c2ncnc3c2nc2n3CCCCC2)CC1)N1CCN(c2ccc(F)cc2)CC1 | ? | - | ? | - | - | -
COc1cc(NC(=O)CSc2ccc(-c3ccccn3)nn2)cc(OC)c1 | ? | ? | - | 13µM | - | -
O=C(Nc1ccccc1C(F)(F)F)c1noc2c1CCCC2 | . | . | . | - | . | .
Cc1cc(C)cc(NC(=O)c2cccc3c2C(=O)N(C2CCCCC2)C3)c1 | - | - | - | - | - | -
COC1=C(OC)C(=O)C(CCCCCCCCCCO)=C(C)C1=O | . | ? | . | . | 19.3µM | -
CC1=C(C)C(=O)C(CCCCC#CCCCC#CCO)=C(C)C1=O | . | - | . | . | 28µM | -
CC(C)C(N)C(=O)OCC(CO)OCn1cnc2c(=O)[nH]c(N)nc21 (centres undefined) | . | . | . | . | - | .
COC(=O)c1nnn(-c2cccc(C)c2)c1C(=O)OC | - | - | - | - | - | ?
CC(=O)c1ccc(N2CCN(C(=O)Nc3ccc(C(C)C)cc3)CC2)cc1 | ? | 22µM | - | - | - | -
Cc1noc(-c2ccc(-c3ccc(CC(=O)O)cc3)cc2)c1NC(=O)O[C@H](C)c1ccccc1Cl | . | . | . | . | - | .
COc1ccc(-c2csc3ncnc(Nc4ccc(OC)cc4OC)c23)cc1 | ? | ? | - | - | - | -
Cc1ccc(CNC(=O)C(=O)NCC(c2cccnc2)N2CCN(c3ccccc3F)CC2)cc1 (centres undefined) | ? | 14µM | - | - | - | -
COc1cc(NC(=O)c2cccc3c2C(=O)N(C2CCCCC2)C3)cc(OC)c1OC | ? | - | ? | 15µM | ? | -
C/C=C/C=C/C=C/C(=O)N(C)C(C(=O)NC(C)C(=O)N1CCCC1C(N)=O)C(C)C (centres undefined) | . | . | . | . | - | .
COc1ccc(Nc2nc(Nc3ccc(OC)cc3OC)nc(N3CCOCC3)n2)c(OC)c1 | - | ? | - | 1.5µM | ? | -
COc1cc(NC(=O)c2cccc(-n3cc(NC(=O)Nc4cccc(C)c4)cn3)c2)cc(OC)c1OC | . | . | . | . | - | .
SMILES | PMP22 txn prim | HTT promoter inh | S16 F2sN tox | mTORC1 inh | FH mod | HTT-AS act
COc1cccc(CNC(=O)N2CCc3c(sc4c3CCCC4)C2c2ccc(F)cc2)c1 (centres undefined) | ? | ? | ? | - | - | -
O=C(Nc1ccc(OC(F)(F)F)cc1)c1noc2c1CCCC2 | - | - | - | - | - | 1.1µM
CC1OC(O[C@H]2CC[C@@]3(C)C(CC[C@]4(C)C3CC=C3C5CC(C)(C)CC[C@]5(C(=O)OC5OC(CO)C(OC6OCC(OC7OCC(O)C(O)C7O)C(O)C6O)C(O)C5O)CC[C@]34C)C2(C)C)C(O)C(O)C1OC1OC(CO)C(O)C(OC2OC(CO)C(O)C(O)C2O)C1O (some centres undefined) | . | . | . | . | -[13.5 µM] | .
CCOc1ccccc1CN1CCc2nc(N3CCN(c4ccccc4F)CC3)ncc2C1 | - | 14.1µM | - | - | - | -
CCc1ccc(NC(=O)CSc2ccc(-c3ccccn3)nn2)cc1 | - | ? | ? | ? | - | -
Fc1ccc(N2CCN(c3ncnc4c3nc3n4CCCC3)CC2)cc1 | 4.5µM | ? | ? | - | - | -
CCn1c(N)c(C(=O)NC)c(=O)c2ccc(C#CC(C)(O)COC)nc21 (centres undefined) | . | . | . | . | - | .
CCOC(=O)c1ccc(NC(=O)Cn2cc(C(=O)c3ccc(Cl)cc3)c(=O)c3ccc(C)nc32)cc1 | 12µM | - | ? | - | - | -
CCCCCn1cc2c(c1-c1ccccc1Br)c(=O)n(C)c(=O)n2C | - | ? | ? | - | - | -
Cc1ccc(NC(=O)c2cccc(N3CCCS3(=O)=O)c2)cc1C | - | - | - | - | - | 2.24µM
CCCCOc1ccc(C(=O)Nc2onc3c2CCCC3)cc1 | - | - | - | - | - | 13µM
CCOc1ccc(CCNC(=O)Cn2c(-c3cccs3)cc3ccccc32)cc1OCC | ? | - | - | - | - | -
CCN1CCN(Cc2ccc(Nc3ncc(F)c(-c4cc(F)c5nc(C)n(C(C)C)c5c4)n3)nc2)CC1 | . | . | . | . | - | .
COC(=O)C1=CO[C@@H](O[C@@H]2O[C@H](CO[C@@H]3O[C@H](CO)[C@@H](O)[C@H](O)[C@H]3O)[C@@H](O)[C@H](O)[C@H]2O)[C@@H]2C(CO)=CC[C@H]12 | . | . | . | . | - | .
C=Cc1ccc(Cn2c(C(=O)O)c(CNCc3cccs3)c3ccc(C)cc32)cc1 | - | - | ? | - | ? | -
C/C1=C\CC[C@]2(C)O[C@H]2C(=O)c2c(C)coc2C1 | . | . | . | . | - | .
C=CC(=O)Nc1cc(Nc2nccc(-c3c[nH]c4ccccc34)n2)c(OC)cc1N(C)CCN(C)C | . | . | . | . | - | .
COc1ccccc1CN1C(=O)C(=O)c2cccc(C)c21 | - | - | ? | - | - | -
O=C1NC(=O)C(c2ccccc2[N+](=O)[O-])=C1Nc1ccc(O)c(Cl)c1 | . | - | . | . | 25µM! | -
Cc1ccc(C(=O)Nc2ccc3nc(SCC(=O)N4CCc5ccccc54)sc3c2)cc1 | - | - | - | - | - | -
COc1cccc2cc(-c3nnc(Nc4c(F)cccc4F)s3)c(=O)oc12 | - | - | - | - | - | 1µM

Source: PubChem
